15 molecules from PubChem BioAssay can be followed below.

Active and inactive are the calls of the source.

The target in one test is Albumin (Bos taurus) (UniProt P02769). The test can be described thus: compounds binding labelled BSA control protein – biochemical, small-molecule microarray, Alexa647 label, 635/667 nm fluorescence, artefact control for SMM control protein annotation, profiling panel (AID 1118).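 Further: score merges 667 nm emission intensity and signal-to-noise per printed compound spot.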 Conditions: BSA-A647 binding, fluorescence 635 nm, higher = more signal.
Test [1] can be described thus: probe aXIP binding to arrayed compounds – biochemical, NeuroSMM set, 635/667 nm fluorescence, primary screen (AID 1119).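 Further: probe is the protein aXip251-270 applied at 1 µg/mL to compound-printed slides; binding of probe to printed compounds measured as 667 nm fluorescence plus signal to noise.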 Conditions: small-molecule microarray, higher = more signal, called active from +8 up or from −8 down.
A short description of test [2]: probe aNOTCH3 binding on compound microarray – biochemical, small-molecule microarray, 635/667 nm fluorescence, primary screen (AID 1120).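 Further: probe is a biotin-tagged antibody raised against NOTCH3 rather than NOTCH3 protein; score merges spot fluorescence near 667 nm with spot signal to noise.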 Conditions: higher = more signal.
Test [3] can be described thus: probe aNOTCH2 binding on compound microarray – biochemical, small-molecule microarray, 635/667 nm fluorescence, primary screen (AID 1121).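 Further: score merges feature fluorescence read at 667 nm with its signal to noise.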 Conditions: higher = more signal.
For test [4], the target named is Carbonic anhydrase 2 (Homo sapiens) (UniProt P00918). As to the kind of experiment: compounds binding carbonic anhydrase 2 – biochemical, small-molecule microarray, Alexa647-labelled CAII, profiling panel (AID 1122). The conditions noted are these: CAII-A647 binding fluorescence, higher = more signal.
Test [5] can be described thus: COS7 lysate on small-molecule microarray, probe aHis, 635 nm (AID 1123).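 Further: z-score combines 667nm fluorescence intensity with signal-to-noise per printed compound spot.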 The conditions noted are these: COS7 cell lysate, fluorescence, higher = more signal.
A short description of test [6]: probe aLAP1 signal on lysate-treated microarray – cell lysate, small-molecule microarray, COS7 lysate, primary screen (AID 1124).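 Further: lysate comes from COS7 cells expressing LAP1 and is applied at 0.3 µg/mL; score merges spot fluorescence near 667 nm with signal-to-noise over triplicate slides.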 The conditions noted are these: probe aLAP1, fluorescence, higher = more signal.
In another test the test system is Sam68 (KHDRBS1). As to the kind of experiment: compounds binding KHDRBS1 protein – biochemical, small-molecule microarray, 635 nm fluorescence, primary screen (AID 1125).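 Further: score merges 667 nm channel intensity with signal to noise over triplicate slides.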 Conditions: higher = more signal.
Test [7] has as its system Chordin-like protein 2 (CHRDL2). As to the kind of experiment: compounds binding chordin-like 2 – biochemical, small-molecule microarray, 635 nm fluorescence, primary screen (AID 1126).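 Further: printed compound slides probed with Chrdl2 protein at 4 µg/mL for 1 h at 4 C; score merges 667 nm emission intensity with signal to noise over three replicate slides.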 Conditions: fluorescence 635 nm, higher = more signal.
The target of test [8] is Concanavalin-A (Canavalia ensiformis) (UniProt P02866). The test can be described thus: compounds binding concanavalin A lectin – biochemical, small-molecule microarray, Alexa647 label, 635 nm, artefact control for SMM control protein annotation, primary screen (AID 1127).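 Further: z combines 667 nm emission intensity with signal-to-noise across three replicate slides.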 Conditions: ConA-A647 binding fluorescence, higher = more signal.
Chain of Concanavalin-A (Canavalia ensiformis) (P02866 whole entry, looked up): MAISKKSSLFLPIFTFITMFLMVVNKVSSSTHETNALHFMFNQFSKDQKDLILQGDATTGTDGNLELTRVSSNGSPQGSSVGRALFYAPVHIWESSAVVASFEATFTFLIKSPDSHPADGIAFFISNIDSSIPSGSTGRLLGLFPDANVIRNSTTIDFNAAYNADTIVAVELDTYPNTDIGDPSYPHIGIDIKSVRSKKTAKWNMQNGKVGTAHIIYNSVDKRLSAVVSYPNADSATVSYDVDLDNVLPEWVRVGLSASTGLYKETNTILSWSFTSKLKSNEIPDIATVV

Chain of Albumin (Bos taurus) (P02769 whole entry, looked up): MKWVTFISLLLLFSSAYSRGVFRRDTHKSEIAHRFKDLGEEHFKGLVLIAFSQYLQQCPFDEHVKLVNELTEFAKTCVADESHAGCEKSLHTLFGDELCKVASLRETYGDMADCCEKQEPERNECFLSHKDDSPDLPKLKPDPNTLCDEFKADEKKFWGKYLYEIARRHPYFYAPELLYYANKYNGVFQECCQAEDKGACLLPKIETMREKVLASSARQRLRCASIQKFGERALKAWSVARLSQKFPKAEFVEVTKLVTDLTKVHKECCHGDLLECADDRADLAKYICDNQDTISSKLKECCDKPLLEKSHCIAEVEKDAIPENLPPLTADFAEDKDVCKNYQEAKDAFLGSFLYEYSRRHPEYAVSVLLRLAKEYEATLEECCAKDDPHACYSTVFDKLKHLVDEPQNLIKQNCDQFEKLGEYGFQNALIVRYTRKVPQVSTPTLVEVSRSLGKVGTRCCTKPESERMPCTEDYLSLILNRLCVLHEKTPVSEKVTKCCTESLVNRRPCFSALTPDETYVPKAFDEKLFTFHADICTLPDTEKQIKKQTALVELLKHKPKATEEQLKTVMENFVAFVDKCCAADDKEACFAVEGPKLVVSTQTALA

With `CN(C)CCCCCCNC(=O)[C@@H]1C[C@@H]2C(=O)N[C@@H](CCCCN)C(=O)N2[C@@H]1c1cccc(OCCO)c1`, the composite z-score stood at 1.05 with Albumin (Bos taurus); 1.79 in test [2]; 0.72 in [3]; 0.92 in test [4]; 2.35 in test [5]; 1.2 in test [6]. Moreover, the results for the composite z-score (in the test with Sam68 (KHDRBS1); in [7]; in test [8]) were 1.32, 1.2 and 1.24, respectively. Moreover, the composite Z-score in test [1] is 7.35 (inactive).

For `COCCOC(=O)N1C(=O)[C@@]2(c3cc(C#CC4=CCCCC4)ccc31)[C@H](c1ccc(O)cc1)N1[C@H](c3ccccc3)[C@H](c3ccccc3)OC(=O)[C@H]1[C@@H]2C(N)=O`, the composite z-score with Albumin (Bos taurus) is -0.353; in [2], 0.092; in test [3] it was -0.253; in test [4] it was 0.331; in [5], 1.16; in test [6], 0.45. The results for the composite z-score (with Sam68 (KHDRBS1); in test [7]; in test [8]) were 1.01, 0.71 and 1.06, respectively. In addition, the composite Z-score in [1] was 0.544 (inactive).

As to `CCOC(=O)C[C@H]1[C@H](OC(=O)c2cc3ccccc3oc2=O)[C@@H](NC(=O)C2CCCCC2)c2cc(OCCCO)ccc2N1C(=O)c1ccccc1`, the composite z-score with Albumin (Bos taurus) is 0.266; in test [2], 0.281; in [3], -0.0482; in test [4] it was 0.274; in test [5], 0.112; in [6], -0.0802. Also, the composite z-score turned out to be 1.04 in the test with Sam68 (KHDRBS1), 0.438 in test [7] and 0.282 in test [8]. In addition, the composite Z-score in test [1] was -0.275 (inactive).

With `COC(=O)C(CC#Cc1ccc2c(c1)[C@]1(C(=O)N2)[C@H](C(=O)O)[C@H]2C(=O)O[C@H](c3ccccc3)[C@H](c3ccccc3)N2[C@@H]1c1ccc(O)cc1)C(=O)OC`, the composite z-score with Albumin (Bos taurus) was -0.266; in test [2], -0.274; in test [3], -0.181; in [4], 0.66; in test [5], 1.07; in test [6] it was 0.898. The results for the composite z-score (with Sam68 (KHDRBS1); in test [7]; in test [8]) were 0.661, -0.872 and -0.417, respectively. Further, the composite Z-score in test [1] was -1.69 (inactive).

Consider `C=CC[C@@]1(C(=O)N(C)C)N=C(c2ccc(OCCCO)cc2)O[C@@H]1c1ccccc1N=[N+]=[N-]`, for which the composite z-score in the test with Albumin (Bos taurus) was 0.757; in [2], 0.37; in [3] it was 0.209; in test [4], 0.588; in test [5], 3.01; in test [6], 1.2. For the same molecule, the values for the composite z-score (in the test with Sam68 (KHDRBS1); in test [7]; in test [8]) were 1.3, -0.344 and 1.18, respectively. In addition, the composite Z-score in test [1] was 0.149 (inactive).

As for `C=CCOC(=O)[C@H]1[C@@H]2C(=O)O[C@@H](c3ccccc3)[C@@H](c3ccccc3)N2[C@@H](c2ccc(OCCOC(=O)[C@H]3C[C@H]4C(=O)N5CCC[C@H]5C(=O)N4[C@H]3c3ccc(O)cc3)cc2)[C@]12C(=O)Nc1ccc(I)cc12`, the composite z-score is -0.124 with Albumin (Bos taurus); 1.47 in [2]; 0.755 in [3]; 0.364 in test [4]; 3.31 in [5]; 1.13 in [6]. Further, the composite z-score was 1.31 in the test with Sam68 (KHDRBS1), 1.06 in [7] and 0.955 in test [8]. For the same molecule, the composite Z-score in test [1] was 5.37 (inactive).

As to `Cc1ccc(S[C@]2(C(=O)NCCN3CCOCC3)CC(=O)N(Cc3ccccc3Cl)[C@@H]2c2ccc(CO)cc2)cc1`, the composite z-score was 0.429 with Albumin (Bos taurus); -0.0362 in [2]; -0.133 in [3]; 0.686 in test [4]; 0.776 in test [5]; 0.0897 in [6]. The composite z-score in the test on Sam68 (KHDRBS1) was -0.541; in [7], -1.2; in [8] it was -0.199. In test [1], the composite Z-score is -0.0407 (inactive).

For `C#CCN(CC1=CCCCC1)[C@H](c1ccccc1Br)[C@@H](O)Cc1ccccc1`, the composite z-score in the test with Albumin (Bos taurus) is 0.306; in test [2], -0.344; in [3] it was -0.177; in [4], 0.345; in test [5], 0.545; in test [6] it was 0.0773. Moreover, the composite z-score in the test on Sam68 (KHDRBS1) is 0.516; in [7], -0.882; in test [8], -0.679. The composite Z-score in [1] is -0.356 (inactive).

For the molecule `CC(=O)NCCCC[C@@H]1NC(=O)[C@@H]2C[C@H](C(=O)NCCCCN(C)C)[C@H](c3cccc(OCCO)c3)N2C1=O`, the composite z-score was -0.374 with Albumin (Bos taurus); -0.186 in test [2]; -0.112 in test [3]; 0.57 in [4]; 0.944 in test [5]; 0.511 in test [6]. For the same molecule, the values for the composite z-score (in the test on Sam68 (KHDRBS1); in test [7]; in test [8]) were 0.259, 0.462 and 0.664, respectively. Also, the composite Z-score in test [1] was 0.714 (inactive).

`CC1(C)[C@@H]2CC(C(O)C3C=CC4C(=O)N(c5ccccc5)C(=O)C4N3Nc3ccccc3)=C[C@H]1C2` (stereo not given in full): the composite z-score with Albumin (Bos taurus) is 0.566; in test [2] it was -0.0144; in test [3], 0.0127; in [4], 0.408; in test [5], 1.61; in test [6], 0.322. Also, the results for the composite z-score (with Sam68 (KHDRBS1); in test [7]; in [8]) were 0.031, 0.684 and 0.566, respectively. The composite Z-score in [1] is -0.212 (inactive).

`CC(C)C[C@@H]1NC(=O)[C@@H]2C[C@H](C(=O)NCCCCCN)[C@H](c3cccc(OCCO)c3)N2C1=O`: the composite z-score with Albumin (Bos taurus) was 1.02; in [2] it was 0.0992; in [3] it was -0.17; in test [4], 0.813; in [5], 1.03; in test [6], 1.16. In addition, the composite z-score with Sam68 (KHDRBS1) was 0.839; in test [7], 0.0186; in test [8] it was 1.2. Moreover, the composite Z-score in test [1] was 0.425 (inactive).

`O=C1c2ccccc2[C@@]2(Cc3ccccc3N(CCN3CCOCC3)C2=O)[C@H](c2ccc(CO)cc2)N1Cc1ccccc1`: the composite z-score is -0.425 in the test with Albumin (Bos taurus); -0.165 in test [2]; -0.115 in test [3]; 0.739 in test [4]; 0.733 in test [5]; 0.235 in test [6]. Besides, the composite z-score was -0.419 in the test on Sam68 (KHDRBS1), -0.717 in test [7] and 0.203 in [8]. Besides, the composite Z-score in test [1] is -0.117 (inactive).

In the case of `COc1ccc(C(=O)Nc2ccc(CN3C(=O)[C@@]4(O[C@@H](CC(=O)N5CCC[C@H]5CO)[C@H]([Si](C)(C)c5ccc(OC)cc5)[C@H]4C)c4ccccc43)cc2)cc1`, the composite z-score with Albumin (Bos taurus) was 0.042; in test [2], -0.0219; in [3] it was -0.0389; in test [4], 0.51; in test [5], 1.78; in [6] it was 0.045. Moreover, the composite z-score was found to be 1.31 in the test on Sam68 (KHDRBS1), 0.989 in [7] and 1.08 in test [8]. Also, the composite Z-score in test [1] is 0.277 (inactive).

For `[N-]=[N+]=Nc1ccccc1C[C@@]1(C(=O)NCCN2CCOCC2)N=C(c2ccc(OCCCO)cc2)O[C@@H]1c1ccccc1`, the composite z-score with Albumin (Bos taurus) was 0.831; in test [2], 0.144; in test [3], -0.221; in test [4], 0.468; in test [5] it was 2.87; in test [6] it was 0.872. The composite z-score with Sam68 (KHDRBS1) was 1.3; in test [7], -0.11; in [8], 1.11. Moreover, the composite Z-score in test [1] was 0.255 (inactive).

Turning to `CC(C)c1ccc(NN2C(C(O)C(c3ccccc3)c3ccccc3)C=CC3C(=O)N(c4ccccc4)C(=O)C32)cc1` (stereo not given), the composite z-score turned out to be 0.933 in the test with Albumin (Bos taurus); 0.424 in test [2]; 0.101 in test [3]; 0.797 in test [4]; 2.74 in [5]; 0.902 in [6]. For the same molecule, the composite z-score in the test with Sam68 (KHDRBS1) is 1.32; in test [7], -0.348; in [8], 1.14. Moreover, the composite Z-score in [1] was -0.136 (inactive).
